An excerpt weighted towards active compounds, which were near 11% of everything screened.
PI5P4K alpha inh: qHTS for Inhibitors of phosphatidylinositol 5-phosphate 4-kinase (PI5P4K); Phosphatidylinositol 5-phosphate 4-kinase type-2 alpha (Homo sapiens), P48426; PI5P4Kalpha enzyme, ADP-Glo luminescence, 60 min; stronger effect = lower value; max response, %; 330,000 compounds, 1.2% hits; AID 652105, 2013; active = max response of -50% or lower; inconclusive = between -30% and -50%; inactive = -30% or higher; note: value at the top dose of about 77 µM
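Human PI5P4Kalpha with substrate in 0.038 M HEPES pH 7.4, 0.28 mM EGTA, 0.1% CHAPS, 5% DMSO; reaction started with 5 microM ATP (final), 60 min at room temperature. ADP formed read by ADP-Glo luminescence.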
HP1b chromo inh: HTS for Inhibitors of HP1-beta Chromodomain Interactions with Methylated Histone Tails; 390,000 compounds, 0.56% hits; Chromobox protein homolog 1 (Homo sapiens), P83916; AlphaScreen HP1-beta / biotin-H3K9me3 peptide binding; Potency, µM (titrated, usually from 114 µM), most hits filed as inhibitors; AID 540317, 2011; note: nearly all actives have a fitted effect of over 70% in size
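HP1-beta protein (50 nM final) preincubated 30 min at room temperature with biotinylated H3(1-18)K9me3 peptide (50 nM) in PBS pH 7.4, 0.01% Tween-20, then compound added for 30 min. AlphaScreen streptavidin donor/nickel chelate acceptor beads (10 ug/mL final), 30 min dark, luminescence read.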
BAZ2B block: qHTS Assay for Inhibitors of BAZ2B; Bromodomain adjacent to zinc finger domain protein 2B (Homo sapiens), Q9UIF8; AID 504333, 2011; Potency, µM (series often up to 114 µM), hits mostly inhibitors; 360,000 compounds, 4.4% hits; AlphaScreen BAZ2B-H3K14Ac peptide displacement; note: nearly all actives have a fitted effect of over 60% in size
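Multi-concentration screen (max 110 uM) measuring displacement of acetylated histone H3 peptide from BAZ2B by AlphaScreen, using 50 nM protein, 50 nM peptide and 10 ug/mL streptavidin donor plus Ni-chelate acceptor beads.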
L3MBTL1 inh: qHTS Assay for the Inhibitors of L3MBTL1; Lethal(3)malignant brain tumor-like protein 1 (Homo sapiens), Q9Y468; AlphaScreen L3MBTL1–H3K9me1 peptide binding; Potency, µM (highest dose often 57.1 µM), usual class: inhibitors; 230,000 compounds, 0.66% hits; AID 485360, 2010; note: nearly all actives have a fitted effect of over 60% in size
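Read-out is AlphaScreen signal from streptavidin donor and nickel chelate acceptor beads (10 ug/mL final each) bridging L3MBTL1 (50 nM) and biotinylated K9-monomethylated H3(1-15) peptide (75 nM), after 30 min compound exposure at room temperature.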
JMJD2A Tudor inh: qHTS Assay for Inhibitors of JMJD2A-Tudor Domain; Lysine-specific demethylase 4A (Homo sapiens), O75164; AlphaScreen JMJD2A-Tudor / H3K4me3 peptide binding; Potency, µM (highest dose often 114 µM), hits mostly inhibitors; 390,000 compounds, 4.4% hits; AID 504339, 2011; note: nearly all actives have a fitted effect of over 50% in size
G9a block: qHTS Assay for Inhibitors of Histone Lysine Methyltransferase G9a | Histone-lysine N-methyltransferase EHMT2 (Homo sapiens), Q96KQ7 | G9a H3K9 monomethylation, AlphaScreen, 2 h | Potency, µM (highest dose often 102 µM), actives largely listed as inhibitors | 350,000 compounds, 8.8% hits | AID 504332, 2011; note: nearly all actives have a fitted effect of over 75% in size
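Enzyme 20 nM + cpd, 15 min RT; add b-H3K9 pep 500 nM / SAM 20 uM; 2 h RT; anti-H3K9me1 Ab 0.5 ug/mL + SA donor / anti-rabbit acceptor beads 20 ug/mL each, 10 min; AlphaScreen read.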
Hits are given with their value; [ ] = another dose, or the depositor's remark. Unless noted, calls come from the whole dose curve; as a rule, active = well fitted inhibition curve with a large enough effect; inconclusive = small, poorly fitted or top-dose-only effect; inactive = no such curve, though single readings can be large or run the other way.

OC(CNCC1(N2CCCCC2)CCCCC1)COc1ccc(Cl)cc1Cl (stereo not drawn) was read as PI5P4K alpha inh inactive, HP1b chromo inh inconclusive, BAZ2B block inactive, L3MBTL1 inh inactive, JMJD2A Tudor inh 2.8µM and G9a block 50µM.
`S=C(Nc1ccc(Cl)cc1)N(CCCN1CCOCC1)Cc1ccco1` gave PI5P4K alpha inh inactive, HP1b chromo inh inactive, BAZ2B block inactive, L3MBTL1 inh inactive, JMJD2A Tudor inh inactive and G9a block inactive.
`O=S(=O)(Nc1c(O)ccc2ccccc12)c1cccc2ccccc12` gave PI5P4K alpha inh inactive, HP1b chromo inh 79µM and JMJD2A Tudor inh 79µM.
`O=C(Nc1ncc(Br)s1)C(Cc1ccccc1)n1cccc1` (stereo not drawn) gave PI5P4K alpha inh inactive, HP1b chromo inh inactive, BAZ2B block 45µM, JMJD2A Tudor inh inconclusive and G9a block 45µM.
Screening CC(C)N(Cc1ccccc1)C(=O)CN1C(=O)CSc2ccc(S(=O)(=O)N3CCCC3)cc21 returned HP1b chromo inh inactive, BAZ2B block inactive, JMJD2A Tudor inh inactive and G9a block inactive.
Screening Cc1noc(C)c1-c1ccc2ncnc(NCc3ccccc3Cl)c2c1 returned JMJD2A Tudor inh inactive.
For COc1ccc(C2=NN(S(=O)(=O)c3ccccc3)C(c3ccccc3)C2)cc1 (stereo not drawn) the results were PI5P4K alpha inh inactive, HP1b chromo inh inactive, BAZ2B block inactive, L3MBTL1 inh inactive, JMJD2A Tudor inh inactive and G9a block inactive.
`C[n+]1cc[nH]c1SCC(=O)c1ccccc1` gave PI5P4K alpha inh inactive, HP1b chromo inh inactive, BAZ2B block inactive, JMJD2A Tudor inh inactive and G9a block 50µM.
Screening CCCCNC(=O)CC1Nc2cc(C)c(C)cc2NC1=O (stereo not drawn) returned HP1b chromo inh inactive, BAZ2B block inactive, JMJD2A Tudor inh inactive and G9a block inactive.
Screening Cc1nn(-c2ncc(C(F)(F)F)cc2Cl)c(=O)n1-c1c(F)cccc1F returned PI5P4K alpha inh inactive, HP1b chromo inh inactive, BAZ2B block inactive, L3MBTL1 inh inactive, JMJD2A Tudor inh inactive and G9a block 79µM.
O=C(CSc1nnc(-c2cccc(S(=O)(=O)N3CCCC3)c2)n1-c1ccccc1)Nc1cccc(C(=O)O)c1 was read as PI5P4K alpha inh inactive, HP1b chromo inh inactive, BAZ2B block inactive, JMJD2A Tudor inh inactive and G9a block inactive[12.7 µM].
For Cc1nnc(NC(=O)C2c3ccccc3Oc3ccccc32)s1 the results were PI5P4K alpha inh inactive, HP1b chromo inh inconclusive, BAZ2B block inactive, L3MBTL1 inh inactive, JMJD2A Tudor inh inactive and G9a block 11.2µM.
Screening COc1cc(CNCc2ccc(C)cc2)cc(OC)c1OC returned PI5P4K alpha inh inactive, HP1b chromo inh inconclusive, BAZ2B block 71µM, L3MBTL1 inh inactive, JMJD2A Tudor inh 20µM and G9a block 28µM.
`CCOc1ccccc1N(C)C(=O)c1sc2nc3n(c(=O)c2c1C)CCCC3` gave HP1b chromo inh inactive, BAZ2B block 50µM, JMJD2A Tudor inh inactive and G9a block inconclusive.
For CCNC(=S)N(CCc1c(C)[nH]c2ccccc12)Cc1cc(OC)c(OC)c(OC)c1 the results were PI5P4K alpha inh inactive, HP1b chromo inh inactive, BAZ2B block 50µM, L3MBTL1 inh inactive, JMJD2A Tudor inh inconclusive and G9a block 89µM.
COc1cccc(Cn2c(=O)cnc3cnc(N(C)C)nc32)c1 was read as G9a block inactive[0.501 µM].
Screening CCC(Oc1ccccc1)C(=O)N1CCN(Cc2cc(=O)n3nc(-c4cccc(C)c4)sc3n2)CC1 (stereo not drawn) returned HP1b chromo inh inactive, BAZ2B block inactive, JMJD2A Tudor inh inactive and G9a block inactive.
For CC(=O)NNC(=O)CN1C(=O)/C(=C/c2ccccc2)SC1=S the results were PI5P4K alpha inh inactive, HP1b chromo inh inactive, BAZ2B block inactive, JMJD2A Tudor inh inactive and G9a block inactive.
Screening Cc1cc(/C=C2/C(=O)N(C)C(=S)N2C)c(C)n1C1CC1 returned PI5P4K alpha inh inactive, HP1b chromo inh inactive, BAZ2B block inconclusive, L3MBTL1 inh inactive, JMJD2A Tudor inh inconclusive and G9a block 79µM.

Compound activity as filed in PubChem.
